TRHR PAM = TRH receptor (human) allosteric enhancement | P34981 | TRHR cells, fluo-8 calcium fluorescence, EC20 TRH enhancement | enhancement, % at 2 µM | 360,000 compounds, 0.66% hits; in the data active = enhancement above about 30%; also: 0% is about no effect
Target sequence (P34981 whole entry, looked up): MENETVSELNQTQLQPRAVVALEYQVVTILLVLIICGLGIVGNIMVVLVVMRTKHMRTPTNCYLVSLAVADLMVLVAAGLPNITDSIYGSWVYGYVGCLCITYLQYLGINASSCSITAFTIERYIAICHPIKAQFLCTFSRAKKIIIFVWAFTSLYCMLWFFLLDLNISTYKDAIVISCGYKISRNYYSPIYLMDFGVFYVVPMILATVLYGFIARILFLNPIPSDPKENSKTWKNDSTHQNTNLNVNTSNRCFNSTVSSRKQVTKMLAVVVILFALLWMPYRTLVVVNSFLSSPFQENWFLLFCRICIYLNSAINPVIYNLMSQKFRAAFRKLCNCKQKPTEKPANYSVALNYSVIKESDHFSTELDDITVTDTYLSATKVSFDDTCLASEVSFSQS
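TRHR-expressing cells loaded with fluo-8 calcium dye were read kinetically (ex 480/em 530) during compound addition, then stimulated with an EC20 of TRH (10 nM final). Enhancement of the Gq-mediated intracellular calcium response was scored.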
D1 agonist = activates the human D1 dopamine receptor; P21728; HEK293 T-REx D1 cells, calcium flux, agonist mode; activation, % at 2 µM; 360,000 compounds, 1% hits; AID 504660; also: 0% is about no effect
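Agonism was scored from calcium flux recorded over 180 s (1 read/s) after pintool compound addition, following a 10-cycle baseline. Cells were inducible force-coupled HEK293 TREx D1, plated overnight at 30 C and loaded with no-wash calcium dye.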
D1 antagonist = antagonists of human D1 dopamine receptor | activity change, negative = inhibition, % at 10 µM | P21728 | HEK293 TREx D1 cells, calcium flux, dopamine EC80; hits give low values | AID 504652 | 360,000 compounds, 3.2% hits; in the data active = activity change below about -30%; also: % is scaled to controls: 0 for no effect and ±100 for the full control effect
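Tetracycline-induced HEK293 T-REx cells with force-coupled D1 receptor were loaded with a no-wash calcium dye. Compound was added after a 10 s baseline and read kinetically for 180 s; EC80 dopamine was then added and calcium flux followed another 180 s.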
TRHR ag = activates the human TRH receptor. TRHR cells, calcium flux fluo-8, FDSS agonist mode. activation, % at 2 µM. AID 493084. P34981. 360,000 compounds, 0.18% hits; also: 0% is about no effect
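Fluo-8-loaded TRHR cells; 10 s baseline, compound added, kinetic Ca2+ fluorescence read 1/s, agonist mode.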
D1 PAM = human D1 dopamine receptor positive modulation; P21728; HEK293 TREx D1 cells, calcium flux, dopamine EC20 potentiation; potentiation, % at 10 µM; 360,000 compounds, 0.036% hits; in the data active = potentiation above about 30%; also: 0% is about no effect
* marks the source's active call; other numbers are inactive results; ! = repeats disagree. An excerpt weighted towards active compounds, which were near 4.6% of everything screened. Rule as the data show it, unless noted: active = activation above about 30%; inactive = the rest.

SMILES	TRHR PAM	D1 agonist	D1 antagonist	TRHR ag	D1 PAM
Cc1cc(C(=O)N2CC=C(c3ccccc3)CC2)c2ccccc2n1	-0.1	2.0	-41.4*	-0.1	-3.4
COc1ccc(C(=O)NC2CC2)cc1OC1CCN(Cc2ccc(F)cc2F)CC1	4.6	1.0	-18.8	-0.4	-17.4
CCOCCCNC(=O)C1CCN(Cc2cccc(OCc3ccccc3)c2)CC1	-7.0	-2.0	-30.6*	0.3	-3.1
Cc1ccc2oc(=O)c(S(=O)(=O)c3ccc(F)cc3)cc2c1	-5.1	2.1	-1.4	-0.6	0.3
CCOc1ccc(S(=O)(=O)N2CCN(c3cccc(C(F)(F)F)c3)CC2)cc1OCC	1.5	3.5	-10.2	0.6	-0.8
Cc1cc(NS(=O)(=O)c2ccc(Nc3nc(-c4ccc(C)c(C)c4)cs3)cc2)no1	2.0	68.0*	-11.5	-0.7	-10.6
COc1cc2c(cc1OC)[C@H](Cc1ccc(O)cc1)NCC2	7.0	1.3	-20.3	0.2	-8.5
CCCc1cc(=O)[nH]c(Nc2ccc(C)c(O)c2)n1	-3.2	-0.5	-1.0	0.0	-2.0
CN1C(=O)/C(=C/c2coc3ccc(O)cc3c2=O)SC1=S	0.7	17.4	12.9	3.3	-3.6
Clc1cccc2c1Sc1ccccc1CC2N1CCNCC1 (stereo unspecified)	3.7	56.7*	-77.9*	5.4	-4.6
CCCCNC(=O)c1onc(CSc2ccc(F)c(F)c2)c1C(=O)O	-2.6	0.0	18.5	0.0	-0.6
N#CC1(NC(=O)COC(=O)c2cc(O)c3ccccc3c2O)CCCCC1	13.3	9.8	-39.5*	0.0	-3.4
Cc1ccc(S(=O)(=O)NCC(=O)OC(C(=O)c2ccccc2)c2ccccc2)cc1 (stereo unspecified)	-4.9	2.4	5.6	0.6	5.8
Cc1ccc(C)c(N2CCN(C(=O)CCc3nnc4n(C)c(=O)c5ccccc5n34)CC2)c1	-5.2	-0.6	-7.4	0.1	-1.9
CCOC(=O)N1CCN(C(=O)COc2cccc3c2CCN(Cc2ccccc2F)C3=O)CC1	7.5	1.4	-30.5*	-0.5	1.3
CC(C)OCCCn1c(=O)c2ccccc2n2c(-c3ccccc3)nnc12	-4.0	10.5	-10.3	4.3	-1.1
Cc1ccc(-c2cc3c(n2-c2ccccc2F)CC(C)(C)CC3=O)cc1	-9.2	3.1	-15.9	1.4	-3.4
CCc1ccc(/C(C)=N/NC(=O)CNC(=O)/C=C/c2ccccc2OC)cc1	19.7	1.1	7.7	-1.6	0.0
CN(C)c1ccc(/C=C(\C#N)C(=O)c2ccccc2)cc1	29.0	400.8*	-38.6*	138.4*	22.0
CCn1nc(C)cc1C(=O)N1CCCC(N2CCN(c3cccc(Cl)c3)CC2)C1 (stereo unspecified)	-1.3	2.7	-53.7*	-0.6	-10.9
COc1ccc(NC(=O)Cc2c(C(=O)O)n(C)c3ccccc23)cc1OC	4.7	1.9	18.4	0.3	-5.2
CCN(CC)c1ccc(/C=C(\C#N)C(N)=O)cc1	3.0	14.1	7.8	4.5	-1.9
CCCCOc1ccccc1C1CC(=O)Nc2ccc3ccccc3c21 (stereo unspecified)	0.6	3.9	19.8	0.0	2.0
O=C(CN1CCN(c2nc(-c3ccccc3)cs2)CC1)Nc1ccc2c(c1)OCO2	-2.6	1.8	-32.4*	-0.1	-8.7
Cc1cccc(CSc2cn(CC(=O)N3CCCCCC3)c3ccccc23)c1	4.8	10.2	-22.3	-2.3	-6.2
SMILES	TRHR PAM	D1 agonist	D1 antagonist	TRHR ag	D1 PAM
COc1cccc2sc(N(CCCN(C)C)C(=O)COc3ccc(Cl)cc3)nc12	-0.4	14.8	-27.4	1.5	-1.8
Cc1cc(N2CCCC2)c(F)cc1/C=C\[N+](=O)[O-]	0.6	399.5*	14.6	-0.5	22.7
O=[N+]([O-])c1ccc(/C=N/Nc2nc(N3CCCC3)nc(N3CCCC3)n2)o1	-1.5	0.8	-13.3	-0.3	-1.4
Cc1ccc(S(=O)(=O)N(CC(=O)NCc2ccc(F)cc2)C(=O)N2CCN(C)CC2)cc1	-2.1	1.2	0.5	1.3	-4.7
CC(=O)c1c(C)oc2c1cc(NS(=O)(=O)c1ccc(Br)cc1)c1ccccc12	-6.8	5.2	-32.5*	0.5	2.0
Cc1ccc(S(=O)(=O)c2c(O)cc(C)c(NS(=O)(=O)c3ccc(Br)cc3)c2C)cc1	19.0	2.4	14.0	-2.6	-3.4
CCSC1=NCCN1C(=O)Cc1ccc(-c2ccccc2)cc1	0.4	3.6	-44.4*	0.2	-3.9
COc1ccc(NC(=O)CSc2nnc(NC(=O)C3CC3)s2)cc1OC	14.1	0.8	-35.8*	0.8	-13.3
OCCNc1c2ccccc2nc2c(F)c(F)c(F)c(F)c12	-11.3	7.7	8.0	9.8	-4.4
CN(C)S(=O)(=O)c1ccc(NCC2COc3ccccc3O2)c([N+](=O)[O-])c1 (stereo unspecified)	-3.7	2.8	4.9	0.2	-0.6
CCN(CC)c1ccc(/C=C(\C#N)C(=O)c2ccc(Br)cc2)cc1	7.2	258.5*	-47.6*	108.8*	-10.1
O=C(CSc1ccc(F)cc1)Nc1ccc(N2CCOCC2)c(Cl)c1	-0.2	13.5	-22.3	0.0	-6.0
COC(=O)c1c(C)oc(C)c1S(=O)(=O)N(C)C1CCCCC1	-1.3	1.4	-45.5*	-1.5	-2.1
CC(=O)Oc1c(/C=C(\C#N)C(N)=O)[nH]c2ccccc12	4.2	52.8*	-14.3	-0.9	0.1
O=C(c1ccc(Br)o1)N1CCN(Cc2ccc3c(c2)OCO3)CC1	4.4	1.0	1.1	0.0	3.0
CCc1sc(-c2c(C#N)c(N)nc3c2CCCCCC3)cc1[N+](=O)[O-]	2.6	73.2*	22.2	4.1	20.4
COc1cc2c(cc1O)C(Cc1ccc(O)cc1)NCC2 (stereo unspecified)	1.3	-1.4	-76.1*	0.3	-12.2
NC(=O)c1nsc(C(=O)N(Cc2cccnc2)C(C(=O)NCc2ccc(F)cc2)c2ccc(O)cc2)c1N (stereo unspecified)	0.4	1.7	4.1	0.4	-4.5
O=C(O)CCCN1C(=O)C(=O)/C(=C(/O)c2ccccc2)C1/C=C/c1ccccc1 (stereo unspecified)	19.8	2.6	-30.8*	-0.2	-4.0
O=C(CSc1ccc(Cl)cc1)c1ccco1	35.6*	5.5	-11.0	-0.4	-7.2
O=C(N/N=C/c1ccc([N+](=O)[O-])cc1)c1cc2ccccc2o1	-2.3	0.6	-16.4	-0.1	-5.3
CCCCCn1c(=O)[nH]c2cc(C(=O)NCCCN(C)Cc3ccccc3)ccc2c1=O	2.9	3.8	20.5	2.5	-8.6
Cc1ccc(-c2oc3ccccc3c(=O)c2O)cc1	-10.7	30.2*	-26.3	6.1	-5.2
O=C(CCCc1nc2ccccc2s1)N1CCN(c2ccccc2)CC1	-0.2	0.2	-42.7*	-1.0	-13.9
